The list is not random: actives were taken first. Their share in the collection is about 2.8%.
rCAG RNA binder: binders of r(CAG) RNA repeats, primary screen, biochemical, fluorescence. r(CAG) RNA repeat, TO-PRO-1 dye displacement fluorescence. inhibition, % at 3 µM. 1.3% of 370,000 active. AID 651821, 2012;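 active means inhibition above the plate cutoff, the mean of all test compounds on that plate plus 3 SD, cut at about 35% in these data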;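 further: higher means more dye released from RNA so lower well fluorescence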
bovine MsrA act: bovine MsrA enzyme activators, primary screen, biochemical, absorbance, HTS | 0.3% of 360,000 active | Methionine sulfoxide reductase A (Bos taurus) | activation, % at 10.6 µM | purified bovine MsrA, absorbance read-out; in the data active means activation above about 7.5%
sPLA2-III inh: human group III sPLA2 inhibitors, primary screen, biochemical, QFRET, BODIPY PC-A2 liposome substrate | Group 3 secretory phospholipase A2 (Homo sapiens), Q9NZ20 | inhibition, % at 12.2 µM | QFRET BODIPY PC-A2 liposome hydrolysis, fluorescence | AID 743126, 2013 | 0.56% of 370,000 active;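 active means inhibition above mean plus 3 SD of compounds lying within the high and low control bounds, cut at about 19% in these data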
Target sequence (Q9NZ20 whole entry, looked up): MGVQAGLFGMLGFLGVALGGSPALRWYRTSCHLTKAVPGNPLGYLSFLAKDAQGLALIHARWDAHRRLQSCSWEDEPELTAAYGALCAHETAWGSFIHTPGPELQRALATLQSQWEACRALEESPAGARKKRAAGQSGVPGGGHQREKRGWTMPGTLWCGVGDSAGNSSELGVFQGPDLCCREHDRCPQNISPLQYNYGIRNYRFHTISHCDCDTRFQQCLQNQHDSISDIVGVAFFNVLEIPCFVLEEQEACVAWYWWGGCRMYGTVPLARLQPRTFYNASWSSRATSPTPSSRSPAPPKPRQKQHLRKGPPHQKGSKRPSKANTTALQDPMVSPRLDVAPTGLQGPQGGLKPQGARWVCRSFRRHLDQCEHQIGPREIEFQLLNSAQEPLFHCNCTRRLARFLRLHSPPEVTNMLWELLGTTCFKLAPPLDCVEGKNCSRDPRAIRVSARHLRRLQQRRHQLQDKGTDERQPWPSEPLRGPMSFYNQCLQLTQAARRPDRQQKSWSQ
MsrA inh: bovine MsrA enzyme inhibitors, primary screen, biochemical, absorbance, HTS; AID 651718, 2012; purified bovine MsrA, absorbance read-out; inhibition, % at 15.5 µM; Methionine sulfoxide reductase A (Bos taurus); 0.75% of 360,000 active; in the data active means inhibition above about 4.5%
MsrA activ conf: bovine MsrA activators, retest, confirmation, biochemical, absorbance, HTS; shares compounds with bovine MsrA act; purified bovine MsrA, absorbance read-out; 12% of 1,000 active; AID 602270, 2012; activation, % at 10.6 µM; in the data active means activation above about 4%;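 further: enzyme coupled to thioredoxin and thioredoxin reductase with NADPH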
Numbers stand for hits; – = inactive; · = no result given.

SMILES	rCAG RNA binder	bovine MsrA act	sPLA2-III inh	MsrA inh	MsrA activ conf
O=C(Nc1ccc2c(c1)OCCO2)c1cncc(Br)c1	–	9.2	–	–	–
CC(C)(O)CCCC(C)(O)c1ccc(C(=O)O)cc1O (configuration not stated)	–	–	–	–	·
C#CCOCCOCCOCCNc1nc(N2CCN(C(=O)[C@H]([C@@H](C)CC)n3cc(CCCN=C(N)N)nn3)CC2)nc(N2CCN(C(=O)[C@H]([C@@H](C)CC)n3cc(CCC(=O)O)nn3)CC2)n1	–	7.9	–	–	–
Cc1[nH]c2ccccc2c1CC(=O)O	–	13.4	–	–	–
CC(=NNC(=S)N1CCCCCC1)c1cccc2cccnc12	–	–	–	–	·
Cc1occc1C(=O)NNC(=O)CN1C(=O)NC2(CCCCC2)C1=O	–	–	–	–	·
O=C(CSc1nc2ncccc2[nH]1)c1cccc([N+](=O)[O-])c1	–	8.8	–	–	–
O=C(O)c1cccc(Cn2c(Cl)c(/C=N/Nc3ccccc3)sc2=O)c1	·	–	·	·	·
CCc1cccc(NC(=O)c2cccc3c2C(=O)N(C2CCCCC2)C3)c1	·	8.6	·	·	–
COc1ccc2nc(NC(=O)Nc3ccccc3)sc2c1	43.1	–	–	–	·
CC1C(O)=C(c2nc3ccccc3[nH]2)C(=N)N1c1ccccc1 (configuration not stated)	–	–	23	–	·
COc1ccc(-c2cccc(NS(=O)(=O)c3cc([N+](=O)[O-])c(C)c([N+](=O)[O-])c3)c2)nn1	56.9	–	–	–	·
C=CCNC(=S)Nc1sc2c(c1C(=O)OCC)CC(C)(CC)OC2 (configuration not stated)	–	–	–	4.6	·
Cc1ccc([C@H]2C(C(=O)O)=CC[C@@H](c3cccc(C)c3)N2S(=O)(=O)c2ccc(C)cc2)cc1	–	–	–	–	·
CC1=C(C(=O)N(C)C)CC(CC(=O)NCCN2CCOCC2)C(=O)N1CCC1=CCCCC1 (configuration not stated)	–	–	–	–	·
Cc1cc(NC(=O)COC(=O)c2c(C)c(C)c(C)c(C)c2C)no1	–	–	–	–	·
CSc1cccc(N2C(=O)C3CCCN3C2=S)c1 (configuration not stated)	–	8.1	–	–	–
CC(Oc1cccc(Cl)c1)C(=O)Nc1nc(-c2ccccn2)cs1 (configuration not stated)	–	–	–	–	·
C/C(CC(=O)Nc1ccc(Cl)c(C(F)(F)F)c1)=N\NC(=O)c1cc2ccccc2cc1O	51	–	–	–	·
CC1=Nc2ccc(C)cc2/C1=C/c1c(N)n2oc(C)cc2nc1=O	–	–	–	–	·
Nc1cccc(S(=O)(=O)Nc2ccc(Br)cc2)c1	–	–	–	–	·
COc1ccc(/C(C)=N/NC(=O)CNC(=O)c2ccco2)c(OC)c1	–	8.6	–	–	–
Cc1c(Cl)c([N+](=O)[O-])nn1Cc1ccc(C(=O)NN)o1	–	–	–	–	·
CN(C(=O)c1cccc(NC(=O)Cc2cccc(NC(=O)C3CCN(C(=O)c4ccccc4)CC3)c2)c1)C1CC1	–	8.7	–	–	–
Cc1ccc(NC(=O)C(c2ccccc2)c2ccccc2)c(O)c1	–	–	–	–	·
SMILES	rCAG RNA binder	bovine MsrA act	sPLA2-III inh	MsrA inh	MsrA activ conf
NC(=S)Nc1ccc2c(c1)OCO2	–	15	–	–	–
O=C(CSc1ccccc1C(=O)O)NCc1ccccc1	–	8.1	–	–	–
CC1=C(C(=O)Nc2ccccc2)C(c2ccc(C)o2)n2c(s/c(=C/c3ccccc3)c2=O)=N1 (configuration not stated)	–	–	–	–	·
CC(=O)/C(N=Nc1cc(C)ccc1O)=C(\C)O	–	–	–	–	·
COc1cccc(CNC(=O)c2ccc(C)c(S(=O)(=O)N3CCCCC3)c2)c1	–	–	–	–	·
COc1ccc(-c2cc(C(=O)Nc3ccc(S(=O)(=O)Nc4onc(C)c4C)cc3)c3ccccc3n2)cc1	75	–	–	–	·
Cc1ccccc1OC(=O)n1c(=S)oc2cc(Cl)ccc21	–	9.0	–	–	–
O=C(OCCN1CCCC1)C1(c2ccccc2)CCCC1	–	9.6	–	–	–
CCOCCCNC(=O)C(Cc1ccccc1)NC(=O)c1ccco1 (configuration not stated)	–	–	–	–	·
COc1cccc2cc(C(=O)CS(=O)(=O)c3ccc(C(C)(C)C)cc3)c(=O)oc12	38	–	–	–	·
CCC1Oc2ccccc2N(CC(=O)NCCN2CCCC2)C1=O (configuration not stated)	–	–	–	–	·
O=C(Nc1ccc(F)cc1)N(Cc1cccs1)Cc1cc2cc3c(cc2[nH]c1=O)OCO3	–	–	–	–	·
CCc1ccc(NC(=O)CCc2ccc(C)o2)cc1	–	–	–	–	·
N#Cc1ccccc1OCCCN1CCC(C(O)(c2ccccc2)c2ccccc2)CC1	–	8.3	–	–	–
O=C1c2ccccc2C(=O)c2c(/C=C/N3CCCCC3)ccnc21	–	9.7	–	–	4.3
Cc1nnc(SCc2cccc([N+](=O)[O-])c2)s1	–	–	–	–	·
COc1ccc(/C=N/NC(=O)c2ccc(NC(=O)c3cccc([N+](=O)[O-])c3)cc2)c(OC)c1	–	–	–	–	·
COc1ccc(N(CC(=O)NCc2ccc(C)cc2)S(=O)(=O)c2c(C)nn(C)c2C)cc1	–	9.7	–	–	–
COCCNC(=O)/C(C#N)=C/c1ccc(OCc2ccccc2)cc1	–	–	–	–	·
O=C(O)C1C2CC(C(Br)C2Br)C1C(=O)O (configuration not stated)	–	15	–	–	–
Cc1ccc(S(=O)(=O)NC(=O)C2(C)CCN2C(=O)CC2CCCC2)cc1 (configuration not stated)	–	–	–	–	·
CCc1ccc(NC(=O)CSc2nnc(COc3ccc4c(c3)CCCC4)o2)cc1	–	11	–	–	–
O=C1/C(=C\c2ccc(O)c(O)c2)N=C2CCCCCN12	–	–	–	–	·
OC[C@@H]1CN(Cc2ccc(F)cc2)C[C@H](n2cnc3c(NCc4ccco4)ncnc32)O1	–	–	–	–	·
Cc1c(/C=N/Nc2nc3ccccc3[nH]2)c2ccccc2n1C	–	–	–	–	·
SMILES	rCAG RNA binder	bovine MsrA act	sPLA2-III inh	MsrA inh	MsrA activ conf
CCc1ccc2c(c1)c1nc(C)sc1n2CC	–	26.0	–	–	–
COc1ccc(CNC(=O)CCC(=O)N2CCN(S(=O)(=O)c3ccc(Cl)cc3)CC2)cc1	–	–	–	–	·
CCCc1cc(C(=O)Nc2cccc([N+](=O)[O-])c2)cs1	–	–	–	–	·
CC(=O)/C(N=Nc1ccc(C(=O)O)cc1[N+](=O)[O-])=C(\C)O	–	–	–	–	·
C#CCN1C=C(C(=O)OCC)C(C)N(Cc2ccccc2I)S1(=O)=O (configuration not stated)	–	12	–	–	–
Oc1c(C(Nc2nc3ccccc3s2)c2ccco2)ccc2cccnc12 (configuration not stated)	–	–	34	–	·

Assay outcomes from PubChem BioAssay.
